Sampled rows, rich in hits. Any-hit rate of the full collection: about 2%.
NR2F2 inh = NR2F2 transcriptional activity inhibitors, primary screen, cell-based, luciferase reporter, HEK293T, luminescence. COUP transcription factor 2 (Homo sapiens), P24468. HEK293T NGFI-A luciferase reporter. inhibition, % at 8.6 µM. 370,000 tested, 0.7% active. AID 686940, 2013;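 active = inhibition above a per-plate cutoff, mean inhibition of test wells between control levels plus 3 SD, cut at about 38% in these data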;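 note: cells cotransfected with COUP-TFII expression vector driving the NGFI-A reporter; 0% = median of COUP-TF2 test wells and 100% = reporter-only cells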
Target sequence (P24468 whole entry, looked up): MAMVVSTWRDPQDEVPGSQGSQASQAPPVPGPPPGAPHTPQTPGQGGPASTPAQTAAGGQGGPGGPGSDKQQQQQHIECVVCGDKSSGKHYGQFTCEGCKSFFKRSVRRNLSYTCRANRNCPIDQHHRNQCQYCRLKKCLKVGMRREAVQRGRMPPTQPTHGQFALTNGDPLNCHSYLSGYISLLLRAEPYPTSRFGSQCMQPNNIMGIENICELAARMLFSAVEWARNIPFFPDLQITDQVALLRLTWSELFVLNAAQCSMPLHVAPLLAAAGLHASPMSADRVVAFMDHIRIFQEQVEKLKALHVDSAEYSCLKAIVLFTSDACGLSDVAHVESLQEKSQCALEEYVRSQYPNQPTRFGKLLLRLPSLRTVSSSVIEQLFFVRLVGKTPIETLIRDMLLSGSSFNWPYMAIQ
697 NFkB inh = inhibitors of PMA/ionomycin-induced NF-kB reporter, 697 cells, primary screen, B-cell NF-kB inhibitor project, cell-based, luminescence, uHTS. 697 B-cell NF-kB luciferase reporter, 16 h. inhibition, % at 4 µM. 330,000 tested, 0.33% active. AID 435022, 2010; in the data active = inhibition above about 35%
Gli-Sufu block = Gli-Sufu pathway antagonists, primary screen, luciferase luminescence, Sufu-KO-LIGHT cells, uHTS; Sufu-KO-LIGHT fibroblasts, Gli luciferase reporter luminescence; inhibition, % at 5 µM; 340,000 tested, 0.74% active; AID 588413, 2011;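 active = inhibition above about 55%, limit read from the data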;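 note: 0% = DMSO-treated cells and 100% = wells with medium but no cells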
Jurkat NFkB inh = inhibitors of induced NF-kB luciferase reporter, primary screen, TCR NF-kB activation inhibitor project, cell-based, luminescence, uHTS; Jurkat, PMA/ionomycin-induced NF-kB luciferase reporter; inhibition, % at 4 µM; 330,000 tested, 0.53% active; AID 435003, 2010; in the data active = inhibition above about 50%
GalR3 antagonist = GalR3 antagonists in HEK293 cells, primary screen, cell-based, fluorescence readout; Galanin receptor type 3 (Homo sapiens), O60755; HEK293 GalR3-CNG cAMP membrane potential fluorescence; galR3 body fused to GalR1 C-terminus; inhibition, % at 3 µM; 360,000 tested, 0.44% active; AID 651719, 2012;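 active = inhibition above the screen-wide average plus 3 SD, cut at about 13% in these data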;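 note: forskolin and galanin both at EC90 stimulate the cells; cAMP rise reported by CNG channel membrane potential dye signal; 0% = forskolin plus galanin with DMSO and 100% = forskolin alone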
Target sequence (O60755 1-299 limits assumed): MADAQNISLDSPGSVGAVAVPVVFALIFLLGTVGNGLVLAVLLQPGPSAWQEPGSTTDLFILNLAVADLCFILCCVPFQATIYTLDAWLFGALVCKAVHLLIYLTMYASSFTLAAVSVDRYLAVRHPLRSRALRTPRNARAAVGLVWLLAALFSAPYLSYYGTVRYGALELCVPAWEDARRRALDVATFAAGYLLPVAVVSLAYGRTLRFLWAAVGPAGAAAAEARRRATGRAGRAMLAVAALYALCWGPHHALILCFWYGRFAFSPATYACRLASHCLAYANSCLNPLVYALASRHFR
VP16 Luc counter = Gal4-VP16 luciferase reporter inhibitors, counter-screen for COUP-TFII antagonist project, cell-based, luminescence, HEK293. shares compounds with NR2F2 inh. inhibition, % at 8.5 µM. 2,500 tested, 25% active. AID 687007, 2013; in the data active = inhibition above about 13%
COUP-TFII conf = NR2F2 transcriptional activity inhibitors, confirmation, cell-based, luciferase reporter, HEK293, triplicate; shares compounds with NR2F2 inh; AID 687008, 2013; 2,500 tested, 45% active; inhibition, % at 8.5 µM; HEK293 NGFI-A luciferase reporter, luminescence;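 active = mean inhibition over three repeats above a set limit taken from the earlier primary screen, cut at about 38% in these data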;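 note: 100% = cells given the luciferase reporter alone without the COUP-TF2 vector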
Numbers without * were called inactive; · = no result shown; ! = a repeat was not active.

SMILES | NR2F2 inh | 697 NFkB inh | Gli-Sufu block | Jurkat NFkB inh | GalR3 antagonist | VP16 Luc counter | COUP-TFII conf
COc1ccc(OCC(=O)Nc2ccc(N3CCN(C(=O)c4ccccc4)CC3)c(Cl)c2)cc1 | 59* | -6 | 36 | 13 | -1 | -7 | 31
O=C(Nc1ccc(F)cc1)Nc1cc(OCC(F)(F)F)cc(OCC(F)(F)F)c1 | 76* | -1 | 21 | 26 | -5 | 17* | 79*
Cn1nc(CC(=O)NC2CCCCCCCCCCC2)c2ccccc2c1=O | 13 | -37 | 27 | 5 | -2 | · | ·
NC(=O)COC(=O)c1cccnc1Nc1ccccc1F | -8 | 16 | 4 | 4 | 5 | · | ·
Cc1ccc(NC(=O)CN2CCN(c3nc(-c4ccccc4)cs3)CC2)cc1C | 3 | · | · | · | · | · | ·
COc1ccc(S[C@]2(C(=O)N(C)C)CC(=O)N(C(=O)C3CC3)[C@@H]2c2ccc(OC)cc2)cc1 | -6 | · | · | · | · | · | ·
CCOC(=O)c1ccc(NC(=O)C2CCN(S(=O)(=O)c3ccccc3)CC2)cc1 | 10 | 6 | 2 | -5 | · | · | ·
O=[N+]([O-])c1ccc(Sc2cccc[n+]2[O-])c2nonc12 | 101* | · | 86* | · | -6 | 96* | 105*
CN=C1S/C(=C/c2cc(C)n(-c3cc(C)ccc3OC)c2C)C(=O)N1C | 21 | · | · | · | · | · | ·
O=C1[C@@H](CCc2ccccc2)[C@@H]2c3cc4ccccc4cc3C=NN2[C@@H]2c3cc4ccccc4cc3C=NN12 | 10 | · | · | · | · | · | ·
CCn1c(SCC(=O)Nc2nc(-c3ccc(C)cc3)cs2)nnc1-c1ccccc1 | -16 | -32 | -4 | -11 | -3 | · | ·
CCCCOc1ncnc2c1[nH]c1ccccc12 | 49* | -33 | -10 | 22 | -6 | -60 | 33
COc1ccc([C@@]23Oc4cc(OC)cc(OC)c4[C@]2(O)[C@H](O)[C@H](C(=O)N(C)C)[C@H]3c2ccccc2)cc1 | 87* | · | 77* | · | 2 | 20* | 74*
O=S1(=O)c2ccc(N3CCN(Cc4ccccc4F)CC3)cc2Oc2ccccc2CN1Cc1cn(Cc2cccc(F)c2)nn1 | 3 | · | · | · | · | · | ·
COC(=O)c1cnn(-c2ccc(F)cc2F)c1/C=N/NC(=S)Nc1ccccc1 | 48* | · | · | · | · | -8 | 10
O=C(/C=C/c1ccc(Cl)cc1)Nc1ccc(CN2CCOCC2)cc1 | 57* | -30 | 20 | 30 | 0 | -3 | 32
CC(C)c1ccc(/C=C(\c2nc3ccccc3[nH]2)S(=O)(=O)c2ccccc2)cc1 | 40* | -14 | -22 | 9 | 1 | 31* | 27
Cc1ccc(NC(=O)c2cc(-n3cnnc3)ccc2Cl)cc1 | 10 | -2 | 1 | 19 | -2 | · | ·
CCCCNC(=O)C[C@@H]1C(=O)N(CCc2ccc(Cl)cc2)C2=CCCCC[C@]21C(=O)OC | -10 | · | · | · | · | · | ·
O=C(NCCc1c[nH]c2ccccc12)C(=O)NCC(c1cccnc1)N1CCN(c2ccccc2)CC1 (stereo not given) | 67* | -38 | 13 | 13 | · | 0 | 34
COc1ccccc1/C=N\NC(=O)c1c(C)nc2ccc(Cl)cn12 | 1 | 1 | -2 | 3 | -6 | · | ·
Cc1cccc(OCC(=O)Nc2ccc(N3CCN(C(=O)c4ccco4)CC3)cc2)c1 | 64* | -17 | 25 | 22 | 8 | 1 | 34
O=C(/C=C\Nc1ccc2c(c1)OCO2)c1cccs1 | -85 | -4 | -137 | -144 | -8 | · | ·
COC(=O)[C@H](C)NC(=O)[C@@H]1CC=C[C@@H]2CCN(CCc3ccccc3)C(=O)[C@@H]21 | 2 | · | · | · | · | · | ·
C=CCN(c1ccccc1OC)S(=O)(=O)c1ccc(Cl)c(C(=O)Nc2ccc(N3CCOCC3)cc2)c1 | 43* | -40 | -4 | -2 | -6 | 4 | 25
SMILES | NR2F2 inh | 697 NFkB inh | Gli-Sufu block | Jurkat NFkB inh | GalR3 antagonist | VP16 Luc counter | COUP-TFII conf
NC(=NC(=O)/C=C/c1ccccc1Br)N(CC#Cc1ccccc1)CC#Cc1ccccc1 | 18 | · | · | · | · | · | ·
COc1cccc(-c2ccc(CC[C@H]3O[C@H]4CC[C@@H](CO)O[C@H]4C[C@H]3NC(=O)c3cnccn3)cc2)c1 | -6 | · | · | · | · | · | ·
O=C(C1CCN(c2ncnc3c2sc2cccc(F)c23)CC1)N1CCCC1 | 20 | 18 | · | 4 | 1 | · | ·
Cc1ccc(NC(=O)/C=C/c2ccc(S(=O)(=O)N3CCOCC3)cc2)cc1S(=O)(=O)N(C)C | 49* | · | 8 | · | -7 | 6 | 44*
O=NN(CCc1ccncc1)c1ccc(OCc2ccccc2)cc1 | 51* | -18 | 48 | 40 | 3 | -3 | 45*
COC(=O)[C@]12C[C@H](CC(=O)NCc3cccs3)C(=O)N(Cc3ccc(Cl)cc3Cl)C1=C[C@H](C1CCCC1)O[C@@H]2C | 13 | · | · | · | · | · | ·
CCOC(=O)C1CCCN(S(=O)(=O)c2cc3c(cc2Br)CCN3C(=O)CC)C1 (stereo not given) | 8 | · | · | · | · | · | ·
CC(C)C(=O)N1CCN(c2ccc(NC(=O)COc3ccccc3[N+](=O)[O-])cc2)CC1 | 50* | -11 | 30 | 2 | 0 | -2 | 28
COc1cc(NC(=O)COC(=O)CCc2cc(OC)c(OC)c(OC)c2)cc(OC)c1 | 15 | 6 | -4 | 7 | -2 | · | ·
N=c1c2c(ccn1CCCc1ccccc1)Oc1ccc3ccccc3c1C2c1ccccc1 (stereo not given) | 5 | · | · | · | · | · | ·
Nc1ccc(Oc2cccc(Oc3ccc(N)cc3)c2)cc1 | 77* | 22 | 34 | -9 | -1 | 77* | 74*
O=C(NCc1cccnc1)/C(=C\c1ccc(-c2cccc(Cl)c2)o1)S(=O)(=O)c1ccccc1 | 42* | · | -20 | · | -6 | 21* | 37
O=C(CCN1C(=O)S/C(=C\c2ccc(Cl)cc2)C1=O)Nc1ccc(C(=O)O)cc1 | -3 | -19 | -5 | 2 | -2 | · | ·
COc1ccc(/C=C2\COc3ccccc3C2=O)cc1OC | -13 | -9 | -6 | 16 | -1 | · | ·
CCOc1ccc2c(c1)sc1nc(C(=O)OC)cc(=O)n12 | 2 | 21 | 4 | 15 | -4 | · | ·
O=[N+]([O-])c1cccc(CNC2CCCCCC2)c1 | -7 | 9 | 13 | 15 | 0 | · | ·
CCOC(=O)N1CCC(NC(=O)C2CCN(Cc3nc(-c4ccc(CC)cc4)oc3C)CC2)CC1 | -6 | · | -12 | · | · | · | ·
COc1ccc(NC(=O)c2cc3c(s2)CCC(C)C3)cc1S(=O)(=O)N1CCOCC1 (stereo not given) | 60* | -5 | 28 | 24 | -3 | -16 | 28
Cc1ccc(C(=O)Nc2nc3ccccc3[nH]2)cc1 | 49* | -117 | 3 | -16 | -11 | -20 | -5
CCCCOc1ccc(C(=O)NC2CCCCN(Cc3cccc(Cl)c3)C2=O)cc1 (stereo not given) | 38* | · | · | · | · | -1 | 23
CCC[C@H]1[C@@H](NC(=O)C2CCC2)CC[C@@]23CCCN2C(=O)CCC[C@@H]13 | -11 | · | · | · | · | · | ·
Cc1cccn2c(=O)c3cc(C(=O)NC4CCCCC4)n(C)c3nc12 | -25 | -19 | -7 | 17 | -1 | · | ·
